Bioassay records as filed in PubChem BioAssay.
Only some compounds are listed: those with a hit (about 2.1% of all), similar ones and a draw of the others.
PvdQ acylase = P. aeruginosa PvdQ acylase inhibition; AID 488965; inhibition, % at 10 µM; 340,000 compounds, 0.063% hits; purified PvdQ acylase, fluorescence plate reader; in the data active = inhibition above about 30%, passing the limit was not always enough;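 also: 0% = vehicle neutral wells and 100% = reference inhibitor wells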
ERAP1 inh = inhibitors of human ERAP1 aminopeptidase. Q9NZ08. recombinant ERAP1, Leu-AMC fluorescence, 60 min. inhibition, % at 10.7 µM. 340,000 compounds, 0.15% hits;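 active = mean replicate inhibition of at least 30%, or all replicates individually reaching that 30% level; inactive = mean below 30% and not every replicate reaching it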;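 also: 0% = neutral control wells and 100% = L-leucinethiol positive control wells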
Target sequence (Q9NZ08 whole entry, looked up): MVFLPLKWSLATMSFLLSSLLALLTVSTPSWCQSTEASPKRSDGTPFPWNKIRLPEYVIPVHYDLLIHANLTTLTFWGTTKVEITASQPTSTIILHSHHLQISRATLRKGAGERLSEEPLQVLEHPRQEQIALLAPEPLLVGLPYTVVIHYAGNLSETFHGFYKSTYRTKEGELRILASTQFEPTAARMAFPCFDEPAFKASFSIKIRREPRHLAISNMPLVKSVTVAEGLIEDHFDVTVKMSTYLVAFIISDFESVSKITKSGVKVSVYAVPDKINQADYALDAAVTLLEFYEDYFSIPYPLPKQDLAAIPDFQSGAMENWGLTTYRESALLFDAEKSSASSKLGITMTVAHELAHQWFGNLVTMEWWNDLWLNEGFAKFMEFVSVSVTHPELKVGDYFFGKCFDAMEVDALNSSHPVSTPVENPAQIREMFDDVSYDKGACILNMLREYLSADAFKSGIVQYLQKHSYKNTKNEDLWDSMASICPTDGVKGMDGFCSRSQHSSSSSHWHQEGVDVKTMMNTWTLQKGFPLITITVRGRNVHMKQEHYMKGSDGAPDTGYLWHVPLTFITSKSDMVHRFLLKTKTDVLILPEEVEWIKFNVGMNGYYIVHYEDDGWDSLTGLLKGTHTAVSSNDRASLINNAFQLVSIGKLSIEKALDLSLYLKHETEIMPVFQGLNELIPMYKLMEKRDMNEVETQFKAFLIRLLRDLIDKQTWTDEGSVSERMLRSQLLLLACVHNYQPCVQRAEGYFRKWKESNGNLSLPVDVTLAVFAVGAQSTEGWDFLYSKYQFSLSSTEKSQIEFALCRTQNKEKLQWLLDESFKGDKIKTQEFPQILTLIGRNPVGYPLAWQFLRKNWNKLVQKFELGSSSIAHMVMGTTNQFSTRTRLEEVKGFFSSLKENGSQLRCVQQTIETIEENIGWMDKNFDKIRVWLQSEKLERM
F508del corr = correctors of CFTR F508del function in bronchial epithelial cells | CFBE cells, YFP halide quenching; stimulated with forskolin plus potentiator P3; % fluorescence drop versus neutral controls | activity (quench increase), % at 7.58 µM | 350,000 compounds, 0.36% hits;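 active = mean added fluorescence quench of at least 8% versus neutral control, with both replicates also reaching 8%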;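 also: cells transiently co-express mutant CFTR-F508del with the halide-sensitive YFP; corrector assay measuring rescue of mutant channel to the surface after 24 h compound exposure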
Ecoli rRNA inh = inhibits bacterial ribosomal RNA function over humanized ribosomes. E. coli WT GFP vs humanized-ribosome RFP mutants, fluorescence, 24 h; hits give low values; DMSO median 0, no signal -100. GFP signal change (wild-type ribosome), % (no concentration beside the values). 350,000 compounds, 1.6% hits;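 active = significant combined selectivity score with lowered wild-type GFP, culture density cut under 30%, mutant RFP and density less affected; inactive = any of these conditions unmet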
ARNT TACC3 PPI = disrupts binding between human ARNT and TACC3 | Q9Y6A5 | AlphaScreen His-ARNT PAS-B/GST-TACC3 binding, luminescence; TACC3 fragment carries E629A point mutation | inhibition, % at 9.99 µM | 390,000 compounds, 0.66% hits | AID 623870;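 active = mean inhibition of replicates at least 50% and at least half of replicates each reaching 50%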;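 also: 0% = complete ARNT plus TACC3 wells and 100% = ARNT alone without TACC3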
* marks the source's active call; other numbers are inactive results; x = no result given; ! = a repeat was not active.

SMILES | PvdQ acylase | ERAP1 inh | F508del corr | Ecoli rRNA inh | ARNT TACC3 PPI
CCCCCC(=O)NNC(=S)NC(C)=O | -2.2 | -1.0 | 2.5 | -15.1 | 71.4*
Cc1cc(C)n2cc(CSc3ccc(Cl)cc3)nc2n1 | -7.1 | 3.4 | -0.3 | -24.9* | -10.1
CC(C)(C)[Si](C)(C)OC[C@@H]1[C@H]2c3ccccc3O[C@]1(C)NC(=S)N2C(=O)c1ccccc1 | x | -1.8 | 2.2 | x | x
CCOC(=O)N1CCN(C(=O)C2CCC(=O)N(CCCN3CCCC3=O)C2)CC1 (stereo not given) | -6.3 | -2.3 | 8.5* | 10.0 | 2.1
CCNC(=O)C[C@H]1CC[C@H]2[C@@H](COc3ccc(NC(=O)c4ccc(C#N)cc4)cc3C(=O)N2C)O1 | x | 0.4 | 2.8 | 1.1 | -9.8
Cc1ccc(S(=O)(=O)N2[C@@H](c3ccc(Cl)cc3)C(C(=O)O)=CC[C@H]2c2cccc(C)c2)cc1 | 1.5 | -3.9 | -2.0 | -21.5* | -3.1
Cc1ccc(NC2=CC(=O)C(=O)c3ccccc32)cc1 | 4.9 | x | x | x | 5.4
O=c1[nH]c(/C=C\c2cccc(O)c2)nc(O)c1[N+](=O)[O-] | -16.2 | 4.4 | 1.8 | 1.4 | 11.8
O=C(Cn1c2[n+](c3ccc(C(F)(F)F)cc31)CCCCC2)c1cccc([N+](=O)[O-])c1 | -16.4 | -3.3 | -1.8 | 3.8 | x
O=C1c2ccccc2C(=O)c2c1cccc2N1CCCC1 | 2.0 | -1.7 | 8.0* | x | 19.9
COc1ccc(-n2c(=O)n(Cc3ccccc3)c(=O)c3[nH]cnc32)cc1 | -5.0 | -0.1 | 2.1 | 2.5 | 1.2
CC(=Nc1ccccc1)C1=C(O)CCCC1=O | -1.3 | 36.2* | 0.3 | 12.8 | -2.3
CCCC(=O)N1C[C@@H]2[C@H](c3ccccc31)[C@H](CO)N2C(=O)CC1CC1 | x | -0.7 | 0.6 | 3.2 | 2.8
O=C(NCCCn1ccnc1)Nc1ccc(Cl)c(Cl)c1 | -6.7 | x | x | x | 65.5*
O=C(c1cnccn1)N1CC(=O)N2[C@H](CO)[C@H](c3ccc(C4=CCCCC4)cc3)[C@@H]2C1 | x | x | -0.3 | 1.4 | x
C[C@@H]1CN([C@H](C)CO)S(=O)(=O)c2ccc(C#Cc3ccncc3)cc2O[C@@H]1CN(C)C(=O)C1CCC1 | x | -0.5 | -6.4 | -9.1 | 1.6
CNC(=O)C[C@H]1CC[C@@H]2[C@H](COC[C@H](O)CN2S(=O)(=O)c2ccccc2Cl)O1 | x | x | 1.1 | 2.4 | -20.8
O=C1NC[C@H](CCCCN2C[C@H](Cc3ccccc3)N(CC3CCCCC3)C(=O)C2=O)N(CCc2ccc(O)cc2)C1=O | x | -14.3 | -0.3 | -21.4* | x
CCCN1[C@@H]2Cn3c(ccc(-c4ccncc4)c3=O)[C@H]1[C@@H](C(=O)NCCc1cn(C)cn1)[C@@H]2CO | x | -2.2 | -1.7 | 1.9 | 2.5
CCn1c2c(c(=N)c3c1CCC3)CCCC2 | x | -0.5 | 0.9 | 9.5 | x
CCc1ccc(/C=C2\SC(=S)N(CCCC(=O)NCCCN3CCOCC3)C2=O)cc1 | x | 4.2 | 0.5 | -27.0* | x
CN(CCCC(=O)Nc1ccccc1F)S(=O)(=O)c1ccc(F)cc1 | -18.6 | -2.0 | -2.5 | -3.9 | x
Clc1ccc(N(CC2CO2)CC2CO2)cc1 (stereo not given) | -9.3 | -5.1 | 8.1* | 0.0 | -4.0
C[C@H]1CN([C@@H](C)CO)C(=O)c2cccc(NS(=O)(=O)c3ccc(Cl)cc3)c2O[C@@H]1CN(C)C(=O)NC1CCCCC1 | x | 0.2 | 0.2 | -0.3 | -9.4
CCN(CC)c1ccc(C(=C2C=CC(=[N+](CC)CC)C=C2)c2ccccc2)cc1 | -8.9 | 12.7 | -9.5 | -55.7* | 22.8*
SMILES | PvdQ acylase | ERAP1 inh | F508del corr | Ecoli rRNA inh | ARNT TACC3 PPI
COCCCNC(=S)NNC(=O)c1csc(C)n1 | -13.8 | -0.3 | 0.0 | x | 56.6*
COc1ccc(NC(=O)N(C)C[C@@H]2OCCCC[C@@H](C)Oc3ccc(NC(=O)Nc4ccc5c(c4)OCO5)cc3C(=O)N([C@H](C)CO)C[C@@H]2C)cc1 | x | 0.4 | 0.0 | 5.3 | -9.7
Cc1c(C(=O)NCCSCc2c(F)cccc2Cl)cnn1-c1ccc(F)cc1 | -3.4 | 2.8 | x | -35.7* | -24.2
CC(C)C(=O)Nc1cc(S(=O)(=O)Nc2ccc(Cl)cc2)ccc1Cl | 1.5 | 4.0 | x | 0.5 | -7.2
COc1ccc(S(=O)(=O)N2CCCCC2)cc1NC(=O)c1ccccc1 | -11.4 | 0.7 | -4.6 | 6.7 | -0.5
CN(C)c1cccc(C(=O)Nc2ccc3nc4n(c(=O)c3c2)CCCCC4)c1 | 17.6 | x | 2.9 | -25.6* | 1.5
C=CCNC(=S)NNC(=O)c1cccn(Cc2ccc(Cl)cc2)c1=O | 6.3 | -1.0 | x | -3.0 | 51.8*
CCOC(=O)C1CCN(S(=O)(=O)c2ccc3c(c2)CC(=O)N3C)CC1 | 6.0 | 100.7* | -1.4 | 2.8 | -14.3
S=c1[nH]nc(-c2ccccc2)n1/N=C/c1cccs1 | -8.9 | -0.5 | x | -18.9* | -4.7
O=C(NCCc1ccccc1)c1cc([N+](=O)[O-])ccc1N1CCOCC1 | -0.4 | 0.0 | 1.5 | -19.9 | -2.7
COc1ccccc1N=C1SC(C(=O)Nc2cccc(Cl)c2Cl)C(N)=C1C(N)=O (stereo not given) | -11.0 | 0.7 | 9.5* | -11.7 | -0.2
Cc1ccccc1NC(=S)N(Cc1cccs1)C1CCCCC1 | -0.7 | -1.4 | -2.6 | -8.6 | -3.1
Cc1onc(-c2ccccc2)c1C(=O)NC(=S)NNC(=O)c1ccncc1 | -9.6 | 1.0 | -0.9 | -36.5* | 19.9
CO[C@@H]1CN(C)C(=O)c2cc(NC(=O)Cc3ccccc3)ccc2OC[C@@H](C)N(C)C[C@@H]1C | x | -3.5 | x | -3.7 | -3.5
COCC(=O)Nc1ccc2c(c1)OC[C@@H](C)N(C(=O)c1ccccn1)C[C@H](C)[C@@H](OC)CN(C)C2=O | x | x | 0.9 | 1.8 | 21.3
Cc1ccc(NC(=S)/C(=C(\[O-])c2ccc(F)cc2)[n+]2ccccc2)cc1 | -5.6 | 5.2 | 1.8 | -24.7* | 2.2
COc1cccc(NC(=O)C[C@H]2CC[C@@H]3[C@@H](COc4ccc(NC(=O)C5CC5)cc4C(=O)N3C)O2)c1 | x | 0.0 | -2.6 | -2.1 | 1.8
COc1ccc2c(c1)[nH]c1c(=O)n(/N=C/c3ccc(OC)c(CN4CCCC4)c3)cnc12 | 11.0 | x | 9.2* | -10.3 | 2.3
C[C@H](CO)N1C[C@H](C)[C@H](CN(C)S(=O)(=O)c2ccc(Cl)cc2)Oc2ccc(NC(=O)Cc3ccccc3)cc2CC1=O | x | 0.2 | -2.0 | -2.3 | 1.4
O=C(Nc1cccc(Cl)c1)N1C[C@H]2[C@@H](c3ccccc31)[C@H](CO)N2CC1CCCCC1 | x | -0.4 | 1.7 | -58.5* | 3.6
CC(Oc1ccccc1)C(=O)Nc1nnc(S(=O)(=O)Nc2ccccc2)s1 (stereo not given) | -4.1 | 0.5 | 0.1 | -13.4* | -1.7
